Laboratory results: PubChem BioAssay (NCI)
Compounds without any hit were thinned out: in the full panel of roughly 79,000, 15% have a hit. Active and inactive are the calls of the source. Cut-off read from the data, not from the text of the source: active = growth inhibition above about 70%; inactive = the rest.

How the values were obtained:
[1] = NCI Yeast Anticancer Drug Screen. Data for the wt1 strain (AID 149);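 note: 0% = growth of vehicle-treated wt1 cultures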; details: S. cerevisiae wt1 strain (SPY 50644) growth inhibition, active compounds read high
How it was run: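 Yeast wt1 strain exposed to compounds; growth inhibition measured relative to vehicle-treated controls.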

[2] = NCI Yeast Anticancer Drug Screen. Data for the rad50EPP+ strain (AID 151);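 note: 0% = growth of vehicle-treated control cultures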; details: S. cerevisiae rad50 mutant strain, active compounds read high
How it was run: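 Compounds were applied to the rad50EPP+ yeast strain, which bears a defined DNA repair alteration, and growth inhibition was determined relative to vehicle-treated cultures.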

[3] = NCI Yeast Anticancer Drug Screen. Data for the mgt1 strain (AID 153); details: S. cerevisiae mgt1 mutant growth inhibition, active compounds read high
How it was run: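 Strain: mgt1 yeast, one of a set carrying defined DNA damage repair or cell cycle control alterations. Compound-treated growth compared with vehicle.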

[4] = NCI Yeast Anticancer Drug Screen. Data for the rad50 strain (AID 155);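 note: 0% = growth of vehicle-only cultures of the same strain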; details: S. cerevisiae rad50 strain growth inhibition, active compounds read high
How it was run: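 Yeast carrying a defined DNA repair defect were exposed to test compounds, and growth was compared with vehicle-treated controls to give percent inhibition.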

[5] = NCI Yeast Anticancer Drug Screen. Data for the mec2-1 strain (AID 157); details: S. cerevisiae mec2-1 strain, active compounds read high
How it was run: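 Strain: mec2-1 (DNA repair/cell cycle alteration). Compound exposure, then growth measured; inhibition expressed relative to vehicle.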

[6] = NCI Yeast Anticancer Drug Screen. Data for the rad14 strain (AID 159);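 note: 0% = growth of vehicle-treated control cultures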; details: S. cerevisiae rad14 strain growth inhibition, active compounds read high
How it was run: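 Yeast cells carrying a defined DNA-repair defect were exposed to compounds, and growth inhibition was calculated relative to vehicle-treated control cultures.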

[7] = NCI Yeast Anticancer Drug Screen. Data for the sgs1 mgt1 strain (AID 161);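 note: 0% = growth of cultures given vehicle only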; details: S. cerevisiae sgs1 mgt1 strain, active compounds read high
How it was run: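 Read-out: growth inhibition vs vehicle controls. Cells: mutant yeast strain deficient in DNA damage repair.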

[8] = NCI Yeast Anticancer Drug Screen. Data for the CLN2oe strain (AID 163);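 note: 0% = growth of vehicle-only control cultures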; details: S. cerevisiae CLN2oe strain, active compounds read high
How it was run: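 Growth of a genetically modified yeast strain is measured after compound exposure and compared with cultures given vehicle alone.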

[9] = NCI Yeast Anticancer Drug Screen. Data for the cln2 rad14 strain (AID 165);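 note: 0% = growth equal to vehicle treated cultures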; details: S. cerevisiae cln2 rad14 strain, active compounds read high
How it was run: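 Compounds are applied to the cln2 rad14 yeast strain, and growth is then compared with that of vehicle-treated cultures to give inhibition.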

[10] = NCI Yeast Anticancer Drug Screen. Data for the bub3 strain (AID 167); details: S. cerevisiae bub3 mutant strain, active compounds read high
How it was run: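 Compounds were applied to a genetically altered yeast strain carrying a cell-cycle control defect. Growth inhibition was scored against vehicle-treated controls.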

[11] = NCI Yeast Anticancer Drug Screen. Data for the wt2 strain (AID 169);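 note: 0% = growth of vehicle-treated yeast cultures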; details: S. cerevisiae wt2 strain growth inhibition, active compounds read high
How it was run: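 This strain belongs to a panel of yeast strains with defined genetic alterations in DNA damage repair or cell cycle control. Compounds are applied, and growth inhibition is measured against vehicle-treated cultures.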

[12] = NCI Yeast Anticancer Drug Screen. Data for the mlh1 strain (AID 171);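 note: 0% = growth of vehicle-treated control cultures of the same strain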; details: S. cerevisiae mlh1 strain growth inhibition, active compounds read high
How it was run: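 Growth of the mutant yeast strain after compound exposure, expressed as inhibition relative to vehicle-only controls.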

[13] = NCI Yeast Anticancer Drug Screen. Data for the sgs1 strain (AID 173);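 note: 0% = growth of vehicle-only control cultures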; details: S. cerevisiae sgs1 mutant, active compounds read high
How it was run: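 Growth of a yeast strain bearing a defined genetic alteration is measured after compound treatment. Inhibition is expressed relative to vehicle-only controls.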

[14] = NCI Yeast Anticancer Drug Screen. Data for the mlh1 rad18 strain (AID 175); details: S. cerevisiae mlh1 rad18 strain growth inhibition, active compounds read high
How it was run: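 Read-out is yeast growth inhibition, calculated against vehicle-only controls. The compound was applied to a strain engineered with DNA damage repair alterations.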

[15] = NCI Yeast Anticancer Drug Screen. Data for the rad18 strain (AID 177); details: S. cerevisiae rad18 mutant growth inhibition, active compounds read high
How it was run: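 Growth of the mutant yeast strain after compound exposure, normalised to vehicle-only cultures.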

[16] = at 5.0 µM (retest, dose inferred, filed as 0.5)
[17] = at 50.0 µM (retest, dose inferred, filed as 5.0)

Measured: growth inhibition

Cc1cccc(/C=N/NC(=S)N2CCCC2)n1
inactive: [1]; at 1.2 µM -4% | [1]; at 3.7 µM 1% | [1]; at 11.0 µM 12% | [2]; at 1.2 µM -21% | [2]; at 3.7 µM -21% | [2]; at 11.0 µM -24% | [2]; at 33.0 µM -27% | [2]; at 100.0 µM 38% | [3]; at 1.2 µM -13% | [3]; at 3.7 µM -14% | [3]; at 11.0 µM 18% | [4]; at 1.2 µM -10% | [4]; at 3.7 µM -14% | [4]; [16] 26% | [4]; at 11.0 µM 35% | [5]; at 1.2 µM -24% | [5]; at 3.7 µM -21% | [5]; [16] 36% | [6]; at 1.2 µM 2% | [6]; at 3.7 µM 6% | [7]; [16] 25% | [7]; [17] 47% | [8]; at 1.2 µM -30% | [8]; at 3.7 µM -31% | [8]; at 11.0 µM 10% | [9]; [16] 2% | [10]; at 1.2 µM -13% | [10]; at 3.7 µM -8% | [10]; [16] 40% | [10]; at 11.0 µM 32% | [11]; at 1.2 µM -6% | [11]; at 3.7 µM -8% | [11]; at 11.0 µM 10% | [12]; at 1.2 µM -8% | [12]; at 3.7 µM -8% | [12]; at 11.0 µM 48% | [13]; at 1.2 µM -19% | [13]; at 3.7 µM -21% | [13]; at 11.0 µM 17% | [14]; [16] 14% | [15]; at 1.2 µM -17% | [15]; at 3.7 µM -14% | [15]; at 11.0 µM 12%
active: [1]; at 33.0 µM 94% | [1]; at 100.0 µM 96% | [3]; at 33.0 µM 94% | [3]; at 100.0 µM 96% | [4]; at 33.0 µM 95% | [4]; [17] 94% | [4]; at 50.0 µM 86.3% | [4]; at 100.0 µM 95% | [5]; at 11.0 µM 73% | [5]; at 33.0 µM 94% | [5]; [17] 95% | [5]; at 50.0 µM 89.8% | [5]; at 100.0 µM 97% | [6]; at 11.0 µM 74% | [6]; at 33.0 µM 96% | [6]; at 100.0 µM 98% | [7]; at 50.0 µM 88.2% | [8]; at 33.0 µM 93% | [8]; at 100.0 µM 96% | [9]; [17] 94% | [9]; at 50.0 µM 87% | [10]; at 33.0 µM 95% | [10]; [17] 96% | [10]; at 50.0 µM 88.5% | [10]; at 100.0 µM 96% | [11]; at 33.0 µM 93% | [11]; at 100.0 µM 96% | [12]; at 33.0 µM 95% | [12]; at 100.0 µM 97% | [13]; at 33.0 µM 95% | [13]; at 100.0 µM 96% | [14]; [17] 95% | [14]; at 50.0 µM 86% | [15]; at 33.0 µM 95% | [15]; at 100.0 µM 96%
